The record followed here is PubChem BioAssay (EPA / NIEHS).

Read-out in test [1]: Protein phosphatase 2A (PPP2R4), PTPA (gene 5524)
As to the kind of experiment: LTEA_HepaRG_PPP2R4: Life Technologies and Expression Analysis (LTEA) Assay for Protein phosphatase 2A (PPP2R4) using HepaRG (AID 2283522). Particulars: mRNA level, 48 h; actives raise or lower the signal. The procedure, abridged: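 Cells were plated, cultured 48 h, switched to serum-free induction medium, then dosed for 48 h (8 points, max 100 uM, 0.5% DMSO). RNA was isolated and PPP2R4 expression measured by TaqMan qRT-PCR.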

Read-out in test [2]: Phosphatase and tensin (PTEN), PTEN (gene 5728)
As to the kind of experiment: LTEA_HepaRG_PTEN: Life Technologies and Expression Analysis (LTEA) Assay for Phosphatase and tensin (PTEN) using HepaRG (AID 2283523). Conditions: mRNA level, 48 h; actives raise or lower the signal. A digest of the protocol:
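HepaRG, 48 h exposure, 8-pt half-log series from 100 uM top, 0.5% DMSO vehicle, duplicates. Readout: Fluidigm qRT-PCR of PTEN transcript; housekeeping normalization (ACTB, GAPDH, POLR2A). Gain or loss fitted relative to DMSO baseline.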

Read-out in test [3]: solute carrier (SLC22A1), SLC22A1 (gene 6580)
As to the kind of experiment: LTEA_HepaRG_SLC22A1: Life Technologies and Expression Analysis (LTEA) Assay for solute carrier (SLC22A1) using HepaRG (AID 2283524). Particulars: mRNA level, 48 h; actives raise or lower the signal. A digest of the protocol: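 qRT-PCR readout (TaqMan, Fluidigm arrays) of SLC22A1 transcript, normalized to three housekeeping genes; bidirectional curve fit relative to 0.5% DMSO vehicle. Differentiated human HepaRG cells, 48 h chemical exposure, top concentration 100 uM, half-log steps, eight points.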

Read-out in test [4]: Pyruvate Dehydrogenase Kinase 4 (PDK4), PDK4 (gene 5166)
As to the kind of experiment: LTEA_HepaRG_PDK4: Life Technologies and Expression Analysis (LTEA) Assay for Pyruvate Dehydrogenase Kinase 4 (PDK4) using HepaRG (AID 2283525). Conditions: mRNA level, 48 h; actives raise or lower the signal. A digest of the protocol: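 HepaRG (human liver line), 48 h chemical exposure, 8-pt half-log CRC top 100 uM, 0.5% DMSO vehicle, duplicates. Readout: TaqMan qRT-PCR of PDK4 mRNA, housekeeping-normalized; gain/loss fit relative to DMSO baseline.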

Read-out in test [5]: NAD(P)H dehydrogenase [quinone] 1 (NQO1), NQO1 (gene 1728)
As to the kind of experiment: LTEA_HepaRG_NQO1: Life Technologies and Expression Analysis (LTEA) Assay for NAD(P)H dehydrogenase [quinone] 1 (NQO1) using HepaRG (AID 2283526). Conditions: mRNA level, 48 h; actives raise or lower the signal. A digest of the protocol:
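Transcript induction or suppression is quantified by qRT-PCR in human HepaRG liver cells dosed for 48 hours. Eight half-log concentrations topping at 100 uM are used, with 0.5% DMSO as vehicle and baseline.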

Read-out in test [6]: Nuclear factor erythroid 2-related factor 2 (Homo sapiens) (UniProt Q16236)
As to the kind of experiment: LTEA_HepaRG_NFE2L2: Life Technologies and Expression Analysis (LTEA) Assay for Nuclear factor erythroid 2-related factor 2 (NFE2L2) Transcription Factor using HepaRG (AID 2283527).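 Also: TaqMan qRT-PCR transcript level normalised to ACTB GAPDH and POLR2A housekeeping genes.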 Conditions: mRNA level, 48 h; actives raise or lower the signal. A digest of the protocol:
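HepaRG, 48 h dosing, 8-pt half-log series from 100 uM in 0.5% DMSO, duplicates. Read-out: NFE2L2 mRNA by qRT-PCR (ACTB/GAPDH/POLR2A normalization). Bidirectional curve fit vs DMSO baseline.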

Read-out in test [7]: succinate dehydrogenase complex iron sulfur subunit B (SDHB), SDHB (gene 6390)
As to the kind of experiment: LTEA_HepaRG_SDHB: Life Technologies and Expression Analysis (LTEA) Assay for succinate dehydrogenase complex iron sulfur subunit B (SDHB) using HepaRG (AID 2283528). Conditions: mRNA level, 48 h; actives raise or lower the signal. The procedure, abridged:
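A human HepaRG culture in serum-free induction medium received test chemicals for 48 h over an eight-point range capped at 100 uM. SDHB expression change was quantified by qRT-PCR.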

Read-out in test [8]: Signal transducer and activator of transcription 3 (Homo sapiens) (UniProt P40763)
As to the kind of experiment: LTEA_HepaRG_STAT3: Life Technologies and Expression Analysis (LTEA) Assay for Signal transducer and activator of transcription (STAT3) using HepaRG (AID 2283529). Particulars: mRNA level, 48 h; actives raise or lower the signal. The procedure, abridged: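 HepaRG, 48 h exposure, 8-pt half-log series (top 100 uM), 0.5% DMSO vehicle, duplicates. Readout: STAT3 transcript by Fluidigm qRT-PCR, housekeeping-normalized; bidirectional fit vs DMSO baseline.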

Read-out in test [9]: solute carrier (SLCO1B1), SLCO1B1 (gene 10599)
As to the kind of experiment: LTEA_HepaRG_SLCO1B1: Life Technologies and Expression Analysis (LTEA) Assay for solute carrier (SLCO1B1) using HepaRG (AID 2283530). Particulars: mRNA level, 48 h; actives raise or lower the signal. A digest of the protocol: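 Differentiated human HepaRG cells, plated 48 h, switched to serum-free induction medium and exposed in duplicate for 48 h to 8 half-log concentrations (top 100 uM) in 0.5% DMSO. SLCO1B1 mRNA by TaqMan qRT-PCR, normalized to ACTB/GAPDH/POLR2A.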

Read-out in test [10]: sulfotransferase 2A1 (SULT2A1), SULT2A1 (gene 6822)
As to the kind of experiment: LTEA_HepaRG_SULT2A1: Life Technologies and Expression Analysis (LTEA) Assay for sulfotransferase 2A1 (SULT2A1) using HepaRG (AID 2283531). Particulars: mRNA level, 48 h; actives raise or lower the signal. A digest of the protocol:
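Differentiated human HepaRG cells in serum-free induction medium were exposed for 48 h to eight half-log concentrations (top 100 uM, 0.5% DMSO). SULT2A1 mRNA was measured by qRT-PCR, normalized to ACTB, GAPDH and POLR2A, and fitted bidirectionally against DMSO.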

Read-out in test [11]: Transforming Growth Factor (TGFA), TGFA (gene 7039)
As to the kind of experiment: LTEA_HepaRG_TGFA: Life Technologies and Expression Analysis (LTEA) Assay for Transforming Growth Factor (TGFA) using HepaRG (AID 2283532). Conditions: mRNA level, 48 h; actives raise or lower the signal. The procedure, abridged:
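qRT-PCR read-out of TGFA transcript, normalized to three housekeeping genes, fitted bidirectionally against 0.5% DMSO baseline. Human HepaRG cultures received chemicals for 48 h at eight half-log concentrations, top 100 uM.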

Read-out in test [12]: Transforming Growth Factor (TGFB1), TGFB1 (gene 7040)
As to the kind of experiment: LTEA_HepaRG_TGFB1: Life Technologies and Expression Analysis (LTEA) Assay for Transforming Growth Factor (TGFB1) Transporter using HepaRG (AID 2283533). Particulars: mRNA level, 48 h; actives raise or lower the signal. The procedure, abridged: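 Differentiated human HepaRG cells in serum-free induction medium were exposed in duplicate for 48 h to eight concentrations (top 100 uM, half-log steps, 0.5% DMSO). TGFB1 mRNA was quantified by qRT-PCR, normalized to ACTB, GAPDH, POLR2A, and fitted bidirectionally against DMSO.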

Read-out in test [13]: TIMP1, TIMP1 (gene 7076)
As to the kind of experiment: LTEA_HepaRG_TIMP1: Life Technologies and Expression Analysis (LTEA) Assay for TIMP1 using HepaRG (AID 2283534). Conditions: mRNA level, 48 h; actives raise or lower the signal. The procedure, abridged: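 Differentiated human HepaRG cells in serum-free induction medium were exposed 48 h to chemicals (8 half-log concentrations, top 100 uM, 0.5% DMSO). TIMP1 mRNA was quantified by TaqMan qRT-PCR, normalized to ACTB/GAPDH/POLR2A; bidirectional fit versus DMSO.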

Read-out in test [14]: Tumor necrosis factor receptor 1 (TNFRSF1A), TNFRSF1A (gene 7132)
As to the kind of experiment: LTEA_HepaRG_TNFRSF1A: Life Technologies and Expression Analysis (LTEA) Assay for Tumor necrosis factor receptor 1 (TNFRSF1A) using HepaRG (AID 2283535). Conditions: mRNA level, 48 h; actives raise or lower the signal. The procedure, abridged: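 Differentiated human HepaRG cells were exposed in duplicate for 48 h in serum-free induction medium to eight concentrations (top 100 uM, half-log steps, 0.5% DMSO). TNFRSF1A mRNA was quantified by qRT-PCR, normalized to ACTB, GAPDH and POLR2A, then fitted bidirectionally against DMSO.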

Read-out in test [15]: Thyroid Hormone Responsive (THRSP), THRSP (gene 7069)
As to the kind of experiment: LTEA_HepaRG_THRSP: Life Technologies and Expression Analysis (LTEA) Assay for Thyroid Hormone Responsive (THRSP) using HepaRG (AID 2283536). Particulars: mRNA level, 48 h; actives raise or lower the signal. A digest of the protocol: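 qRT-PCR read-out (Fluidigm TaqMan), housekeeping-normalized (ACTB/GAPDH/POLR2A). HepaRG, 48 h chemical exposure, 8-pt half-log series from 100 uM in 0.5% DMSO, duplicates. Bidirectional curve fit vs 0.5% DMSO baseline.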

Read-out in test [16]: UDP glucuronosyltransferase (UGT1A1), UGT1A1 (gene 54658)
As to the kind of experiment: LTEA_HepaRG_UGT1A1: Life Technologies and Expression Analysis (LTEA) Assay for UDP glucuronosyltransferase (UGT1A1) using HepaRG (AID 2283538). Particulars: mRNA level, 48 h; actives raise or lower the signal. The procedure, abridged: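 Cells are plated, cultured 48 h, switched to serum-free induction medium, then dosed 48 h at eight concentrations (max 100 uM, 0.5% DMSO). RNA is isolated and UGT1A1 expression measured by qRT-PCR; changes versus DMSO are fitted in both directions.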

Read-out in test [17]: UDP glucuronosyltransferase (UGT1A6), UGT1A6 (gene 54578)
As to the kind of experiment: LTEA_HepaRG_UGT1A6: Life Technologies and Expression Analysis (LTEA) Assay for UDP glucuronosyltransferase (UGT1A6) using HepaRG (AID 2283539). Conditions: mRNA level, 48 h; actives raise or lower the signal. A digest of the protocol:
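Human HepaRG cells were dosed for 48 h in serum-free induction medium with 0.5% DMSO vehicle, eight-point half-log series from 100 uM, in duplicate. UGT1A6 mRNA was measured by qRT-PCR, normalized to ACTB, GAPDH, POLR2A, and fitted bidirectionally against DMSO.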

Read-out in test [18]: X-box binding protein 1 (XBP1), XBP1 (gene 7494)
As to the kind of experiment: LTEA_HepaRG_XBP1: Life Technologies and Expression Analysis (LTEA) Assay for X-box binding protein 1 (XBP1) using HepaRG (AID 2283540). Particulars: mRNA level, 48 h; actives raise or lower the signal. A digest of the protocol: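 Differentiated human HepaRG cells in serum-free induction medium were exposed in duplicate for 48 h to eight half-log concentrations up to 100 uM in 0.5% DMSO. XBP1 mRNA was quantified by qRT-PCR, normalised to ACTB, GAPDH and POLR2A, with bidirectional fitting against DMSO.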

The nature of test [19]: LTEA_HepaRG_LDH_cytotoxicity: Cytotoxicity Assessment in the Life Technologies and Expression Analysis (LTEA) Assay (AID 2283563; active = hit-call score of the fitted dose curve at least 0.9, where 1 is the maximum). A digest of the protocol:
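Differentiated human HepaRG cells, plated 48 h beforehand, were switched to serum-free induction medium and exposed for 48 h to eight half-log concentrations (top 100 uM) in 0.5% DMSO. LDH was measured in spent medium; activity was fitted relative to DMSO vehicle.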

Active and inactive are the calls of the source. The calls were made as follows, unless noted: active = hit-call score of the fitted dose curve at least 0.9, where 1 is the maximum; inactive = score below 0.9.

Sequence of Signal transducer and activator of transcription 3 (Homo sapiens) (P40763 whole entry, looked up): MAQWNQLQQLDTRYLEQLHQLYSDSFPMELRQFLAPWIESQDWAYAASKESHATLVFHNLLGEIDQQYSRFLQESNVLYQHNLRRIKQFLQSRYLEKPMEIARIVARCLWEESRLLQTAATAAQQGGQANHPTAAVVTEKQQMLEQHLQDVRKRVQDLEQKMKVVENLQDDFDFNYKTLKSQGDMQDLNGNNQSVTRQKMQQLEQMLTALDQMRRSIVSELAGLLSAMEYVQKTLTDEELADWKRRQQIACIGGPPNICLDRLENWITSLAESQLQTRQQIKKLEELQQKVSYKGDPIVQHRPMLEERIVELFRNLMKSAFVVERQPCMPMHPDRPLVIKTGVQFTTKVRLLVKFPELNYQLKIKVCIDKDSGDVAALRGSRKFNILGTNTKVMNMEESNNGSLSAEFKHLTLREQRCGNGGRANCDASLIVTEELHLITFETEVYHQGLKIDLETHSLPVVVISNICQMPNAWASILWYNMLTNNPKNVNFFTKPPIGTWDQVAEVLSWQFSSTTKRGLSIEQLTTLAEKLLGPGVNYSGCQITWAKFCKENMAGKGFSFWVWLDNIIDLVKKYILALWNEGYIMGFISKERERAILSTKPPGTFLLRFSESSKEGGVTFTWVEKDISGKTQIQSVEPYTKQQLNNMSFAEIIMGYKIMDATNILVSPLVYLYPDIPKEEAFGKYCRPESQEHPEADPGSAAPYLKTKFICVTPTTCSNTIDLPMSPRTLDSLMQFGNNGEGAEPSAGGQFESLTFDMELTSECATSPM
Sequence of Nuclear factor erythroid 2-related factor 2 (Homo sapiens) (Q16236 whole entry, looked up): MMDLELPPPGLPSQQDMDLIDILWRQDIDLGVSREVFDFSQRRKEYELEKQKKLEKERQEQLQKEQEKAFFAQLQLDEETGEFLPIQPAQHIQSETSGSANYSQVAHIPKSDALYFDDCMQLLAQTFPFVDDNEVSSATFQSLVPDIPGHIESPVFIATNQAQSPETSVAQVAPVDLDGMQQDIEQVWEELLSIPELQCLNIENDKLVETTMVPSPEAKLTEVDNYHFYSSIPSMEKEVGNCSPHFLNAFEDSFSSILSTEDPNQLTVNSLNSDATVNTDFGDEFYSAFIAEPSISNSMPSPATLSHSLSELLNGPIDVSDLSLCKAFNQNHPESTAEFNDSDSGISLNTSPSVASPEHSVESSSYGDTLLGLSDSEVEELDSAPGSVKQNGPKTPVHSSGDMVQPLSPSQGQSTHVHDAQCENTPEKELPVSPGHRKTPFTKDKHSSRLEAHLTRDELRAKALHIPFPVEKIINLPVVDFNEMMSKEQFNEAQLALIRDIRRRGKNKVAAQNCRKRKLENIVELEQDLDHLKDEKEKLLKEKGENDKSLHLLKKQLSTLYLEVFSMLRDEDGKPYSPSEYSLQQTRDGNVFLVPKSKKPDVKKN

A word on the AC50: it is the midpoint of the concentration-response curve, whichever way the signal moves. For the compound `C#CC(C)(C)NC(=O)c1cc(Cl)cc(Cl)c1`, the compound was called inactive in [1], in test [2], in test [3], in test [4], in [5] and in [6]. Further, the compound was classed as inactive in test [7], in [8], in test [9], in test [10], in test [11] and in test [12]. For the same compound, the result in test [13], in test [14], in test [15], in test [17], in test [18] and in [19] was inactive. In test [16], the AC50 was 13 µM (active).

As for `CCCSP(=O)(OCC)SCCC`, the result in test [1], in [2], in test [4], in test [5], in test [6] and in test [7] was inactive. In addition, the compound was classed as inactive in [8], in test [9], in test [10], in test [11], in test [12] and in test [13]. Besides, the compound was called inactive in test [14], in [15], in test [17], in test [18] and in test [19]. Moreover, the AC50 is 10.2 µM (active) in test [3] and 22.8 µM (active) in test [16].
